{"source": "PubChem BioAssay (NCATS)", "key": {"[1]": {"test": "Viability qHTS for spleen associated tyrosine kinase inhibitor (SYKi) naive MV4-11 cells (AID 1963823); also: nearly all actives have a fitted effect of over 40% in size", "outline": "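CellTiter-Glo luminescence, 10 min room-temperature incubation, gave viability. Cells: naive MV4-11 (500/well), treated 72 hr at 37 C, 5% CO2.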"}, "[2]": {"test": "Viability qHTS for spleen associated tyrosine kinase inhibitor (SYKi) drug resistant MV4-11 cells (AID 1963824); also: nearly all actives have a fitted effect of over 35% in size", "outline": "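CellTiter-Glo luminescence, read 10 min after reagent addition, reports viability after a 72 hr compound exposure. Cells are an MV4-11 line made resistant to SYK inhibition, seeded at 500 per well onto compound-containing plates.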"}}, "note": "Records with an inconclusive call do not appear. Entries that show only a call come without a potency. Values without a mark were called inactive. Activity calls are given as the source filed them. Calls follow the shape of the dose curve; as a rule, active = well fitted cell-killing curve with a large enough effect; inconclusive = small, poorly fitted or top-dose-only effect, or effect the other way; inactive = no such curve, though single readings can be large or run the other way.", "data": [{"smiles": "CC(C)=CCC[C@](C)(O[C@@H]1O[C@H](CO[C@@H]2O[C@@H](CO)[C@H](O)[C@H]2O)[C@@H](O)[C@H](O)[C@H]1O)[C@H]1CC[C@]2(C)[C@@H]1[C@H](O)C[C@@H]1[C@@]3(C)CC[C@H](O[C@@H]4O[C@H](CO)[C@@H](O)[C@H](O)[C@H]4O[C@@H]4O[C@H](CO)[C@@H](O)[C@H](O)[C@H]4O)C(C)(C)[C@@H]3CC[C@]12C", "values": [{"measurement": "Potency", "setting": "[1]", "value": "inactive"}, {"measurement": "Potency", "setting": "[2]", "value": "inactive"}]}, {"smiles": "CC(=O)O[C@H]1[C@@H](O)[C@H](O[C@H]2[C@@H]3C=CO[C@@H](O[C@H]4O[C@@H](CO)[C@H](O)[C@@H](O)[C@@H]4O)[C@@H]3[C@@]3(CO)O[C@@H]23)O[C@@H](C)[C@@H]1OC(=O)/C=C/c1ccccc1", "values": [{"measurement": "Potency", "setting": "[1]", "value": "inactive"}, {"measurement": "Potency", "setting": "[2]", "value": "inactive"}]}, {"smiles": "O=C(O)COCCN1CCN([C@H](c2ccccc2)c2ccc(Cl)cc2)CC1", "values": [{"measurement": "Potency", "setting": "[1]", "value": "inactive"}, {"measurement": "Potency", "setting": "[2]", "value": "inactive"}]}, {"smiles": "C[C@@H]1CC[C@]2(C(=O)O[C@@H]3O[C@H](CO[C@@H]4O[C@H](CO)[C@@H](O)[C@H](O)[C@H]4O)[C@@H](O)[C@H](O)[C@H]3O)CC[C@]3(C)C(=CCC4[C@@]5(C)CC[C@H](O)[C@](C)(C(=O)O)C5CC[C@]43C)[C@@H]2[C@]1(C)O", "note": "(some centres undefined)", "values": [{"measurement": "viability (% of control)", "setting": "[1]", "value": "70.3% [at 9.25 µM]"}, {"measurement": "viability, % of control", "setting": "[2]", "value": "98.7% [at 9.25 µM]"}]}, {"smiles": "CN(C)CC/C=C1\\c2ccccc2COc2ccccc21", "values": [{"measurement": "Potency", "setting": "[1]", "value": "inactive"}, {"measurement": "Potency", "setting": "[2]", "value": "inactive"}]}, {"smiles": "CC1=C2C[C@H]3O[C@@]3(C)CCC3O[C@@]3(C)C[C@@]2(O)OC1=O", "note": "(some centres undefined)", "values": [{"measurement": "Potency", "setting": "[1]", "value": "inactive"}, {"measurement": "Potency", "setting": "[2]", "value": "inactive"}]}, {"smiles": "C[C@@H]1O[C@@H](O[C@@H]2CO[C@@H](O[C@H]3CC[C@@]4(C)C(CC[C@]5(C)C4CC=C4[C@@H]6CC(C)(C)CC[C@]6(C(=O)O[C@@H]6O[C@H](CO)[C@@H](O)[C@H](O)[C@H]6O)CC[C@]45C)[C@]3(C)CO)[C@H](O)[C@H]2O[C@@H]2O[C@H](CO)[C@@H](O)[C@H](O)[C@H]2O)[C@H](O)[C@H](O)[C@H]1O", "note": "(some centres undefined)", "values": [{"measurement": "viability (% of control)", "setting": "[1]", "value": "57.4% [at 9.25 µM]"}, {"measurement": "viability, % of control", "setting": "[2]", "value": "62.6% [at 9.25 µM]"}]}]}
